HEK293 tox – kills HEK 293 cells; HEK 293 viability, ATP luminescence (CellTiter-Glo), 48-72 h; Potency, µM (titrated, usually from 115 µM), most hits filed as inhibitors; 94,000 tested, 6.6% active; AID 1345083; also: nearly all actives have a fitted effect of over 60% in size
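Viability of HEK 293 cells, plated at 250 cells/well, was judged by cellular ATP after compound treatment for 48 or 72 hr. Luminescence was imaged 10 min after CellTiter-Glo addition at room temperature.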
hNpr1 antagonist – antagonists of human natriuretic peptide receptor Npr1 | P16066 | HEK293 hNpr1 GloSensor cGMP, ANP-stimulated luminescence | Potency, µM (top dose mostly 46.3 µM), actives largely listed as inhibitors | 76,000 tested, 1.6% active | AID 1347048; calls by dose curve; also: nearly all actives have a fitted effect of over 60% in size
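Compound pre-incubated 30 min at room temperature on GloSensor-loaded HEK293 cells stably carrying hNpr1 and the pGS-40F cGMP biosensor. Stimulation uses hNppA at 0.1 nM final; luminescence is taken at baseline and 20 min post-agonist.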
Luciferase inh – Photinus pyralis luciferase inhibition; 76,000 tested, 2.5% active; Potency, µM (doses to about 115 µM), most hits filed as inhibitors; purified P. pyralis luciferase, luminescence, biochemical; P08659; also: nearly all actives have a fitted effect of over 65% in size
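Purified 10nM P. pyralis luciferase with 10uM D-luciferin and 10uM ATP in 50mM Tris acetate pH 7.5, 10mM Mg acetate, 0.01% Tween-20, 0.05% BSA. qHTS titration; luminescence read by CCD imager.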
NIH3T3 tox – cytotoxic compounds in NIH 3T3 cells. 94,000 tested, 4.3% active. Potency, µM (top dose mostly 96.7 µM), most hits filed as inhibitors. NIH 3T3 viability, CellTiter-Glo ATP luminescence, 48-72 h; also: nearly all actives have a fitted effect of over 55% in size
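Cytotoxicity was measured by CellTiter-Glo ATP luminescence after 48 or 72 h compound exposure at 37 °C. Mouse NIH 3T3 fibroblasts were seeded at 400 cells/well and dosed by 23 nL pin transfer.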
GPT2 inhibitor – blocks human glutamate pyruvate transaminase 2 | Q8TD30 | Recombinant GPT2, coupled pyruvate oxidase/HRP Amplex Red fluorescence | 100,000 tested, 0.25% active | Potency, µM (series often up to 57.7 µM), actives largely listed as inhibitors; also: nearly all actives have a fitted effect of over 60% in size
Target sequence (Q8TD30 whole entry, looked up): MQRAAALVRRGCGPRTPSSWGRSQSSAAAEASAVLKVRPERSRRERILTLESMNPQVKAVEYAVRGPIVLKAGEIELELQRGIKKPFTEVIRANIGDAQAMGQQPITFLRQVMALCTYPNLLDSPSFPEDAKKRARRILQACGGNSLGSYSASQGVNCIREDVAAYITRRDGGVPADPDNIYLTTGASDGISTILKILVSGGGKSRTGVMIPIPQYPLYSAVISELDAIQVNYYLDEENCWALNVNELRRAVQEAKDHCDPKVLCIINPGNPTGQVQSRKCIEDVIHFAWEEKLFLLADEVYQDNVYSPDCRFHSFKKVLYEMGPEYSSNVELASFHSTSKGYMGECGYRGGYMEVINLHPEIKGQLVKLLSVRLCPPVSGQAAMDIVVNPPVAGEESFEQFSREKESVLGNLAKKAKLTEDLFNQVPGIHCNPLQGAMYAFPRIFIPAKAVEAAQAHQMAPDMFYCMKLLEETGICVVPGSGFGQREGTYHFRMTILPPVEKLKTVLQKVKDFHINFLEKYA
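Inhibition is scored from Amplex Red fluorescence generated when pyruvate oxidase and HRP act on pyruvate released by GPT2. Reactions contain 10ng/uL enzyme, 250uM a-KG and 2mM L-alanine and run 30 min at room temperature.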
Each line names hits and unclear results; the compound was inactive in the other large screens. The list is not random: actives were taken first. Their share in the collection is about 10%. Unless noted, calls follow the shape of the dose curve; as a rule, active = well fitted curve in the direction sought with a large enough effect; inconclusive = small, poorly fitted or top-dose-only effect, or another doubt; inactive = no such curve, though single readings can be large; an effect the other way counts as inactive or inconclusive.

Cc1ccc2c(C)c(C(=O)N3C[C@@H](CN4CCC(O)CC4)[C@@H](CO)C3)oc2c1	none
COc1cccc(N2C(=O)NC(=NC3CCCCC3)C23CCN(CCC(C)C)C3)c1 (stereo unspecified)	none (no result: hNpr1 antagonist, Luciferase inh)
COc1ccccc1-c1cc(-c2cccnc2)c2cncn2c1	HEK293 tox inconclusive, NIH3T3 tox inconclusive
CC1=C[C@@H](CNS(=O)(=O)c2ccccc2)[C@H](C(C)C)C[C@H]1CC(=O)NCc1ccc(C#N)cc1	HEK293 tox inconclusive, NIH3T3 tox inconclusive, GPT2 inhibitor inconclusive
CC1Oc2ccc(NC(=O)Nc3ccccc3)cc2CN(Cc2ccccc2)C1=O (stereo unspecified)	HEK293 tox 45µM, hNpr1 antagonist inconclusive, Luciferase inh inconclusive, NIH3T3 tox 35µM
COc1cccc(C(=O)Nc2ccc3c(c2)CN(Cc2cccc(OC)c2OC)C(=O)C(C)O3)c1 (stereo unspecified)	HEK293 tox 28.2µM, NIH3T3 tox 35.5µM
c1cc(-c2cc(-c3cn[nH]c3)cn3cncc23)ccn1	HEK293 tox 35µM, NIH3T3 tox 28µM, GPT2 inhibitor inconclusive
COC(=O)c1cccc(NC(=O)c2ccc3c(c2)N(C)C2CCCCN2C3=O)c1 (stereo unspecified)	HEK293 tox inconclusive, Luciferase inh inconclusive, NIH3T3 tox inconclusive
COc1cccc(-c2cc(-c3cccnc3)c3cncn3c2)c1OC	HEK293 tox inconclusive, Luciferase inh 50µM, NIH3T3 tox inconclusive
O=C(Cc1cccc(Cl)c1)N1CCN(c2nccc(Nc3ccccc3F)n2)CC1	HEK293 tox 28µM, NIH3T3 tox inconclusive (no result: hNpr1 antagonist, Luciferase inh)
COc1cccc(Nc2cnc3ccc(-c4ccc(F)cc4)nn23)c1	HEK293 tox 100µM, NIH3T3 tox inconclusive, GPT2 inhibitor inconclusive
COc1ccc(-c2cc(C[C@H]3CNCC[C@H]3CC(=O)NCc3ccc4c(c3)OCO4)no2)cc1	HEK293 tox inconclusive, NIH3T3 tox 79µM, GPT2 inhibitor inconclusive
CCC(C)NC(=O)N1CC(Oc2ccc(-c3noc(COC)n3)cc2)C1 (stereo unspecified)	HEK293 tox inconclusive, NIH3T3 tox inconclusive (no result: hNpr1 antagonist, Luciferase inh)
CNC(=O)c1cc(-c2cnn(C)c2)cc2c1OCCN2Cc1cccnc1	NIH3T3 tox 40µM
COc1ccc2c(c1)C(COCc1ccc(C(=O)O)cc1)CC(C)(C)O2 (stereo unspecified)	NIH3T3 tox inconclusive (no result: hNpr1 antagonist, Luciferase inh, GPT2 inhibitor)
O=C1Nc2ccc(-c3cccc(C(F)(F)F)c3)cc2C(=O)N2CCN(C(=O)c3ccco3)C[C@@H]12	HEK293 tox 40µM, NIH3T3 tox inconclusive
COc1ccccc1Nc1ccnc(N2CCC(C(=O)NCC3CC3)CC2)n1	HEK293 tox inconclusive, NIH3T3 tox inconclusive (no result: hNpr1 antagonist, Luciferase inh)
CCS(=O)(=O)N1CCc2nc(-c3ccccc3)[nH]c2C1	none (no result: hNpr1 antagonist, Luciferase inh)
COc1cccc(C(=O)Nc2ccc3c(c2)CN(Cc2cccc(OC)c2OC)C(=O)CO3)c1	HEK293 tox 44.7µM, Luciferase inh inconclusive
COC1=C(C(=O)OCc2ccccc2)N(c2c(C)cccc2C)[S+](=O)([O-])c2ccccc21	HEK293 tox inconclusive (no result: hNpr1 antagonist, Luciferase inh, GPT2 inhibitor)
Cc1nn(-c2ccc(F)cc2)c(Oc2ccccc2F)c1CCC(=O)N(C)C(C)C	HEK293 tox 35µM, NIH3T3 tox inconclusive
O=c1cc(N2CCOCC2)oc2c(-c3cccnc3)nccc12	NIH3T3 tox 79µM
CC(C)(CN1CCOCC1)NC(=O)c1csc2nc(-c3ccc(F)cc3)cn12	HEK293 tox inconclusive
Cc1noc2c(NCCCn3ccnc3)cc(-c3ccccc3)nc12	HEK293 tox inconclusive, NIH3T3 tox 11.2µM
COc1ccc(C(=O)N[C@@H]2C=C[C@@H](c3c(C)nn(-c4ccc(C(F)(F)F)cc4)c3C)C2)cc1	HEK293 tox inconclusive, NIH3T3 tox inconclusive
CN(C)C(=O)N1CCCC1C(=O)N1CCC(N2CCOCC2=O)CC1 (stereo unspecified)	none (no result: hNpr1 antagonist, Luciferase inh)
CN1C(=O)C2(CCN(Cc3ccnn3C)C2)c2ccccc21 (stereo unspecified)	none
O=C(Nc1ccc2c(c1)OCCO2)N1CCC(Cc2nc(-c3ccncc3)n[nH]2)CC1	Luciferase inh 79µM
Cc1cnc(CC2CCN(C(=O)Nc3ccc4c(c3)OCCO4)C2)n1C1CC1 (stereo unspecified)	GPT2 inhibitor inconclusive (no result: hNpr1 antagonist, Luciferase inh)
c1ccc2sc([C@H]3CCN(C4CCC4)C3)nc2c1	HEK293 tox inconclusive, hNpr1 antagonist 22µM, Luciferase inh 1.6µM
CCS(=O)(=O)Nc1ccc(-c2nc(C3CCOC3)no2)cc1 (stereo unspecified)	none
COC(=O)[C@@H]1Cc2ncn(Cc3ccc(OC)cc3)c2CN1Cc1cccc(C#N)c1	HEK293 tox inconclusive, hNpr1 antagonist inconclusive, NIH3T3 tox inconclusive
COc1ccccc1CNC(=O)C1(c2ccc(NC(=O)C3CC3)cc2)CCCCC1	NIH3T3 tox inconclusive
COCc1ccc2c(c1)c(OC(C)(C)C(=O)Nc1ccccn1)nn2Cc1cccc(OC)c1	HEK293 tox inconclusive, NIH3T3 tox inconclusive
COc1ccccc1-c1cc(-c2ccncc2)c2cncn2c1	HEK293 tox 89µM, NIH3T3 tox 11µM
O=c1[nH]c(C2CCCN(Cc3ccc(C(F)(F)F)cc3)C2)nn1-c1ccc(Cl)cc1 (stereo unspecified)	none
COc1ccccc1CCNC(=O)C1CC(c2ccccc2)CN(C(=O)C2CC2)C1 (stereo unspecified)	HEK293 tox 31.6µM, NIH3T3 tox inconclusive
CN(C)c1ccc(C(=O)N2CCCC(n3cc(-c4nc(C5CC5)no4)nn3)C2)cc1 (stereo unspecified)	none
Cc1ccc(Nc2ccnc(N3CCC(N[S+](=O)([O-])c4cccs4)CC3)n2)cc1	HEK293 tox 22µM, NIH3T3 tox 35µM (no result: hNpr1 antagonist, Luciferase inh)
COc1cc(CNc2nccc3c(=O)cc(N4CCOCC4)oc23)cc(OC)c1	NIH3T3 tox 89µM
CCc1noc(-c2nc(-c3cccc(F)c3)no2)n1	Luciferase inh 25.1µM
Cc1noc2c(NCCCn3ccnc3)cc(-c3cccc(C(F)(F)F)c3)nc12	HEK293 tox inconclusive, NIH3T3 tox inconclusive
CC(C)NC(=O)c1cn2cc(-c3ccc(C(F)(F)F)cc3)sc2n1	none (no result: hNpr1 antagonist, Luciferase inh)
O=C(NC1CCCN(c2cc(-c3ccc(Cl)cc3)[nH]n2)C1)c1ccc(Br)o1 (stereo unspecified)	HEK293 tox 45µM, NIH3T3 tox inconclusive
Cc1ccc(N2C(=S)N[C@H]3[C@@H](O)[C@H](O)C[C@@H](C(=O)NCc4cccs4)[C@H]32)cc1Cl	HEK293 tox 79.4µM, Luciferase inh inconclusive, NIH3T3 tox inconclusive

Screening results: PubChem BioAssay, National Center for Advancing Translational Sciences (NCATS)
